The record followed here is PubChem BioAssay (NCATS).

Records with an inconclusive call do not appear. A number with no mark means an inactive call. Calls of active or inactive are those of the source. The call rests on the fitted dose curve; in most records, active means well fitted activation curve with a large enough effect in the main read-out, with a control signal flat (not every such curve was filed as active); inconclusive means small, poorly fitted or top-dose-only effect, or effect the other way, or a change in a side signal; inactive means flat fitted curve, though single readings scatter.

The experiment deals with 3',5'-cyclic-AMP phosphodiesterase 4B (Homo sapiens) (UniProt Q07343). In words: qHTS Assay for Inhibitors of PDE-IV (AID 607). Further: % of control where 0% means no effect. As to conditions: HEK293 ACTOne CNG channel cells, membrane potential fluorescence; series mostly up to 22.9 µM; activation (PDE inhibition): at the top concentration. The method, boiled down: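 The readout is membrane depolarisation from a cAMP-sensing CNG channel, detected with a potential dye at ex 535/em 590. Cells were HEK293-derived (endogenous PDE-IV) at 1000 cells/well, titrated up to 22.9 uM final.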
Sequence of 3',5'-cyclic-AMP phosphodiesterase 4B (Homo sapiens) (Q07343 whole entry, looked up): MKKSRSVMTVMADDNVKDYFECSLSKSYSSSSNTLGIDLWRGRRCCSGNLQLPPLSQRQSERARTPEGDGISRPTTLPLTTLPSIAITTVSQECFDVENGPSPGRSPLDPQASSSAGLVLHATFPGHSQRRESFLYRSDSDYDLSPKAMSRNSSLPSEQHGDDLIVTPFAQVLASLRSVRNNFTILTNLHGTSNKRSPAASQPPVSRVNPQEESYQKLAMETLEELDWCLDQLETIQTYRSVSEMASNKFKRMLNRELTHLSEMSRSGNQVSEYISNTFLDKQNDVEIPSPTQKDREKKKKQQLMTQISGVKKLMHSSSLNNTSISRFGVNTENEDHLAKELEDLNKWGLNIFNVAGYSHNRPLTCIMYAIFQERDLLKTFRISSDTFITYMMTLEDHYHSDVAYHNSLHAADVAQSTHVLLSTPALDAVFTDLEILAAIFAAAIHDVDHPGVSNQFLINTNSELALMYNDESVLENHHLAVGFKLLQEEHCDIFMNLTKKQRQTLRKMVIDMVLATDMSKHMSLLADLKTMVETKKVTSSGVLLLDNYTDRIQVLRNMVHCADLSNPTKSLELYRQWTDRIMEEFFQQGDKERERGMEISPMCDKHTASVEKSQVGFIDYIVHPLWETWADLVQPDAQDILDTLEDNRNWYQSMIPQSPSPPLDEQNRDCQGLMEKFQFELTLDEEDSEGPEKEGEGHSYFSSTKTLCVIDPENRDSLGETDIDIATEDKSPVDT
In general terms: In qHTS, concentration-response curves come from the screen itself.
For the compound `CCN(CC)CCc1nc(-c2ccccc2)no1`, the “activation (PDE inhibition)” value was 2.33%. With `NS(=O)(=O)c1cc2c(cc1C(F)(F)F)NCNS2(=O)=O`, the “activation (PDE inhibition)” value is 17.2%. On the same count and under the same terms, the result for `Cc1c(NC(C)C)c(=O)n(-c2ccccc2)n1C` reads 10.4%.

`CCS(=O)(=O)CCn1c([N+](=O)[O-])cnc1C`: the “activation (PDE inhibition)” value is 3.6%. For `O=S1(=O)OC(c2ccc(O)cc2)(c2ccc(O)cc2)c2ccccc21`, the “activation (PDE inhibition)” value is -2.25%. For the compound `CC[N+](C)(CC)CCOC(=O)C1c2ccccc2Oc2ccccc21`, the “activation (PDE inhibition)” value is 4.24%.

Regarding `CC(=O)N[C@@H](CC(C)C)C(=O)O`, the “activation (PDE inhibition)” value is -7.28%. For the compound `Cc1cc(NC(=O)C2=C(O)c3ccccc3S(=O)(=O)N2C)no1`, the “activation (PDE inhibition)” value was 3.18%. The same measure, in the same setting: the result for `CN/C(=C\[N+](=O)[O-])NCCSCc1csc(CN(C)C)n1` reads 5.67%; that for `COc1ccc(NS(=O)(=O)c2ccc(N)cc2)nn1`, -5.53%; that for `CCOC(=O)[C@H](CCc1ccccc1)N[C@@H](C)C(=O)N1CCC[C@H]1C(=O)O`, -0.998%. As for `Cn1c(=O)c2c(ncn2CCO)n(C)c1=O`, the “activation (PDE inhibition)” value was -7.73%. For the compound `NC(=O)CC[C@@H](N)C(=O)O`, the “activation (PDE inhibition)” value was -10.1%. The same measure, in the same setting: for `COc1ccc2cc(CCC(C)=O)ccc2c1` the value was -0.94%; for `CCCCC1(COC(=O)CCC(=O)O)C(=O)N(c2ccccc2)N(c2ccccc2)C1=O`, 21.9%; for `CC[N+](CC)(CC(=O)Nc1c(C)cccc1C)Cc1ccccc1`, -1.17%.

As to `Cc1c(NC(=O)c2cccnc2)c(=O)n(-c2ccccc2)n1C`, the “activation (PDE inhibition)” value was 11.6%.

`CC(C)=CCC/C(C)=C/CO`: the “activation (PDE inhibition)” value is -0.282%. For `NC(N)=NS(=O)(=O)c1ccc(N)cc1`, the “activation (PDE inhibition)” value was -4.09%.

On to `CN1C(C)(C)CCCC1(C)C`, for which the compound was classed as inactive. Turning to `CCCNC(C)(C)COC(=O)c1ccccc1`, the “activation (PDE inhibition)” value was 14.9%. The same measure, in the same setting: the result for `O=C(O)c1ccccc1C(=O)Nc1ccc(S(=O)(=O)Nc2nccs2)cc1` reads -10.6%. Regarding `Cc1ncc(CO)c(CN)c1O`, the “activation (PDE inhibition)” value was 7.05%.

For the compound `O=C(O)c1ccccc1OP(=O)(O)O`, the “activation (PDE inhibition)” value is 0.934%. Take `C[N+](C)(C)CC[N+]1(C)Cc2c(Cl)c(Cl)c(Cl)c(Cl)c2C1`: the “activation (PDE inhibition)” value is 1.91%. With `Cn1c([N+](=O)[O-])cnc1COC(N)=O`, the “activation (PDE inhibition)” value was -1.11%. Still for that read-out and setting: for `NS(=O)(=O)c1ccc(C(=O)O)cc1` the value was 8.57%.

Consider `C[C@@H]1CCC[C@H](C)N1`, for which the “activation (PDE inhibition)” value was 2.33%.
